This note sets out measurements from PubChem BioAssay.

Active and inactive are the calls of the source. Unless noted, the rule behind the calls is not given here.

In experiment [1] the test system is Wnt5a (protein binding on small-molecule microarray). Put plainly: small molecules binding Wnt5a protein – biophysical, small-molecule microarray, 635/667 nm fluorescence, primary screen (AID 1142).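 Note: fluorescence read at 667 nm with signal to noise per printed feature.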 To be noted: 635 nm fluorescence, higher = more signal.
Experiment [2] is described as follows: ATP-based viability of Huh7 replicon cells – cell-based, CellTiter-Glo luminescence, basal, 48 h, cytotoxicity control for HCV replication inhibitor project, primary screen (AID 1143).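 Note: Huh7 hepatoma cells carrying a hepatitis C replication reporter with no stimulus; test concentration not given here.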 Particulars: higher = more signal, called active from +8 up or from −8 down.
Experiment [3] in a line: Pseudomonas biofilm growth suppression – PAO1 strain, BacTiter-Glo luminescence, LB-PBS, primary screen (AID 1144). Particulars: P. aeruginosa PAO1 biofilm, 12 h, higher = more signal.
A short description of experiment [4]: basal CRE-LacZ reporter activity in PC12 – cell-based, unstimulated, primary screen (AID 1145). Particulars: no forskolin, luminescence, 4.5 h, higher = more signal, called active from +8 up or from −8 down.
Experiment [5] in a line: forskolin-driven CRE-LacZ activity in PC12 – cell-based, CRE-LacZ reporter, forskolin-stimulated, primary screen (AID 1146).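 Note: PC12 cells with 6xCRE LacZ reporter stimulated by forskolin 10 µM; beta-galactosidase reporter signal reflecting CREB driven transcription.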 To be noted: luminescence, 4.5 h, higher = more signal, called active from +8 up or from −8 down.
Experiment [6] deals with Streptavidin (Streptomyces avidinii) (UniProt P22629). Put plainly: compounds binding control protein streptavidin – biophysical, small-molecule microarray, 635/667 nm fluorescence, artefact control for SMM compound annotation, primary screen (AID 1147).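 Note: signal reflects streptavidin binding to arrayed compounds as a control protein.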 Particulars: higher = more signal.
Sequence of Streptavidin (Streptomyces avidinii) (P22629 whole entry, looked up): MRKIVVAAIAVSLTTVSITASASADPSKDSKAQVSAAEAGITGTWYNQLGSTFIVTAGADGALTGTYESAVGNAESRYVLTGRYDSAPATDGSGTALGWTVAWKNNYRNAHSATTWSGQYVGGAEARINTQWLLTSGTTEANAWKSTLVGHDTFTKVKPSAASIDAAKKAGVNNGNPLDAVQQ
The nature of experiment [7]: probe aInhba binding on compound microarray – biochemical, small-molecule microarray, 635/667 nm fluorescence, primary screen (AID 1148).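 Note: score merges 667nm spot fluorescence with signal-to-noise for antibody binding to printed compounds.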 To be noted: higher = more signal.
Experiment [8] deals with Torsin-1A (Homo sapiens) (UniProt O14656). Put plainly: TOR1A wild-type binding on microarray – cell lysate, small-molecule microarray, lysate, 635/667 nm, primary screen (AID 1149). To be noted: COS7 hTOR1A-WT lysate, 635 nm fluorescence, higher = more signal.
Sequence of Torsin-1A (Homo sapiens) (O14656 whole entry, looked up): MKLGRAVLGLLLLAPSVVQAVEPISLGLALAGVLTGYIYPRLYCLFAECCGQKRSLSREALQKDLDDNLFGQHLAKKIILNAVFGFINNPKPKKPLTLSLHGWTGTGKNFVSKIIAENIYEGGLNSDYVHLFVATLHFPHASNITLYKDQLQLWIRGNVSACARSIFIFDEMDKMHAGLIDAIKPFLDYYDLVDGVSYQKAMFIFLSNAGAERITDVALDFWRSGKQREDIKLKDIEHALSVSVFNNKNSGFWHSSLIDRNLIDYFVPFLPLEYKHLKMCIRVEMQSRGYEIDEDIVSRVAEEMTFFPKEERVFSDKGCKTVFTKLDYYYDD
For experiment [9] the target is unchanged. Put plainly: torsin A mutant lysate binding on microarrays – cell lysate, small-molecule microarray, COS7 lysate, 635/667 nm fluorescence, primary screen (AID 1150).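 Note: score pools 667 nm emission and signal to noise measuring lysate protein binding.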 To be noted: COS7 hTOR1A mutant lysate, 635 nm fluorescence, higher = more signal.
The subject of experiment [10] is Sonic hedgehog protein (Shh). Put plainly: Sonic hedgehog microarray binding compounds – biochemical, small-molecule microarray, 635/667 nm fluorescence, primary screen (AID 1151).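 Note: Shh protein binding to compounds spotted on small-molecule microarray slides; score combines spot fluorescence intensity with signal-to-noise across triplicate slides.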 To be noted: 635 nm fluorescence, higher = more signal.
A short description of experiment [11]: optical density shifts of acrAB sulA E. coli – strain DRC41, OD650, 48 h, E. coli filamentation inducer project, primary screen (AID 1152).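 Note: E. coli MC1000 strain DRC41 lacking acrAB efflux pump and sulA.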 To be noted: higher = more signal, called active from +8 up or from −8 down.
The nature of experiment [12]: probe aLefty1 binding on compound microarray – biochemical, small-molecule microarray, 635/667 nm fluorescence, primary screen (AID 1153).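 Note: score merges spot fluorescence with signal-to-noise ratio from the scanned slide images.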 To be noted: higher = more signal.
The nature of experiment [13]: plasmodial surface anion channel blockers, osmotic lysis – cell-based, P. falciparum Indochina, OD700, 1 h, primary screen (AID 1154). Particulars: P. falciparum Indochina infected RBC osmotic lysis, higher = more signal, called active from +8 up or from −8 down.
A short description of experiment [14]: plasmodial surface anion channel blockers, osmotic lysis – cell-based, P. falciparum Indochina, OD700, 2 h, primary screen (AID 1155).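 Note: lysis reports solute entry through the parasite surface anion channel PSAC.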 To be noted: P. falciparum Indochina infected erythrocytes, higher = more signal, called active from +8 up or from −8 down.
A short description of experiment [15]: changes in parasitized red cell lysis, either direction – P. falciparum Indochina, OD700, 3 h, PSAC antagonist project, primary screen (AID 1156). Particulars: P. falciparum-infected erythrocytes, osmotic lysis, higher = more signal, called active from +8 up or from −8 down.
Experiment [16] in a line: plasmodial surface anion channel blockers, osmotic lysis – cell-based, P. falciparum Indochina, OD700, 18 h, primary screen (AID 1157). To be noted: P. falciparum Indochina infected erythrocytes, osmotic lysis OD700, 18 h; higher = more signal, called active from +8 up or from −8 down.
Experiment [17] is described as follows: S6 kinase pathway phospho-S6 level changes – cell-based, A549, cytoblot, luminescence, serum-stimulated, primary screen (AID 1158).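 Note: serum-stimulated A549 lung adenocarcinoma cells; signal is phosphorylated S6 detected by cytoblot immunostaining with HRP secondary.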 To be noted: 5 h, higher = more signal.
The target in experiment [18] is NADPH oxidase 2 (Homo sapiens) (UniProt P04839). Put plainly: compounds shifting NOX2 Amplex Red fluorescence – cell-based, HEK293-NOX2, PMA-stimulated, NOX inhibitor project, primary screen (AID 1159). Note: test concentration not given here. To be noted: 45 min, higher = more signal, called active from +8 up or from −8 down.
Sequence of NADPH oxidase 2 (Homo sapiens) (P04839 whole entry, looked up): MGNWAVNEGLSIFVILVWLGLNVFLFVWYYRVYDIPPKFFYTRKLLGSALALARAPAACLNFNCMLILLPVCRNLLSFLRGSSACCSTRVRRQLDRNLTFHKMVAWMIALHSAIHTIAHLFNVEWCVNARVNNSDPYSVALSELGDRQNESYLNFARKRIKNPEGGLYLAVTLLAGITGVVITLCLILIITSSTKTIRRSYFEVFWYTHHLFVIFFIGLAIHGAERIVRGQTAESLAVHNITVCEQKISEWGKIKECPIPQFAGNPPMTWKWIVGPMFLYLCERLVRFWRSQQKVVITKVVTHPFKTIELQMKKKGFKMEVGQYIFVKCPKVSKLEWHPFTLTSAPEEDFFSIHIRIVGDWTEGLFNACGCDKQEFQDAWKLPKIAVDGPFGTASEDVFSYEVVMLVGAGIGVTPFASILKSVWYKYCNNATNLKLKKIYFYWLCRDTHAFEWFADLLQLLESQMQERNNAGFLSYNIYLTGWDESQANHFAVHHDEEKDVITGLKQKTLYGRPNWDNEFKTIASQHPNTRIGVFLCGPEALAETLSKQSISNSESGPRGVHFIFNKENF
Experiment [19] has as its target NADPH oxidase 4 (Homo sapiens) (UniProt Q9NPH5). As to the kind of experiment: compounds shifting NOX4 Amplex Red fluorescence – cell-based, HEK293-NOX4, tetracycline-induced, NOX inhibitor project, primary screen (AID 1160). To be noted: HEK293-NOX4, Amplex Red H2O2 fluorescence, 45 min; higher = more signal, called active from +8 up or from −8 down.
The target of experiment [20] is NADPH oxidase 5 (Homo sapiens) (UniProt Q96PH1). As to the kind of experiment: compounds shifting NOX5 Amplex Red fluorescence – cell-based, HEK293-NOX5, NOX inhibitor project, primary screen (AID 1161). Particulars: HEK293-NOX5, ionomycin, 45 min, higher = more signal.
Sequence of NADPH oxidase 5 (Homo sapiens) (Q96PH1 whole entry, looked up): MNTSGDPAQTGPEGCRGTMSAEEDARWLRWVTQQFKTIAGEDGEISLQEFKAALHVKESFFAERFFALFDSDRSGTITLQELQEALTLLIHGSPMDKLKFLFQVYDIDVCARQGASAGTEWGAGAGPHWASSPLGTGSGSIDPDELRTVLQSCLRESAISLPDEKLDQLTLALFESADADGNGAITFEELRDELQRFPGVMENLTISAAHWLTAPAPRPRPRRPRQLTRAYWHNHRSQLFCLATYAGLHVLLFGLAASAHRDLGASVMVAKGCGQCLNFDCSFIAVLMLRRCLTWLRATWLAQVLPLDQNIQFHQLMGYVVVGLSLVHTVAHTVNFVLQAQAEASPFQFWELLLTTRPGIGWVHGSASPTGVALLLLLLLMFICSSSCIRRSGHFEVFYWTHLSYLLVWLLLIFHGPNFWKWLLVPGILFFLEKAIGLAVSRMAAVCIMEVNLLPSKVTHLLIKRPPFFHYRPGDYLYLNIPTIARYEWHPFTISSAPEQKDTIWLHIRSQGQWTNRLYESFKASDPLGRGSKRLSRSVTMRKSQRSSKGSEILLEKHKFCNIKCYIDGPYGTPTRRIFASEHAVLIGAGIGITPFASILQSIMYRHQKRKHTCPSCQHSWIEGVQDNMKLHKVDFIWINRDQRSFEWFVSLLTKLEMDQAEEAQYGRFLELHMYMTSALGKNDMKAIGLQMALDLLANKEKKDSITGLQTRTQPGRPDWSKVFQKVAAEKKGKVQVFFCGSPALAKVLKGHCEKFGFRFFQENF

Sequence of NADPH oxidase 4 (Homo sapiens) (Q9NPH5 whole entry, looked up): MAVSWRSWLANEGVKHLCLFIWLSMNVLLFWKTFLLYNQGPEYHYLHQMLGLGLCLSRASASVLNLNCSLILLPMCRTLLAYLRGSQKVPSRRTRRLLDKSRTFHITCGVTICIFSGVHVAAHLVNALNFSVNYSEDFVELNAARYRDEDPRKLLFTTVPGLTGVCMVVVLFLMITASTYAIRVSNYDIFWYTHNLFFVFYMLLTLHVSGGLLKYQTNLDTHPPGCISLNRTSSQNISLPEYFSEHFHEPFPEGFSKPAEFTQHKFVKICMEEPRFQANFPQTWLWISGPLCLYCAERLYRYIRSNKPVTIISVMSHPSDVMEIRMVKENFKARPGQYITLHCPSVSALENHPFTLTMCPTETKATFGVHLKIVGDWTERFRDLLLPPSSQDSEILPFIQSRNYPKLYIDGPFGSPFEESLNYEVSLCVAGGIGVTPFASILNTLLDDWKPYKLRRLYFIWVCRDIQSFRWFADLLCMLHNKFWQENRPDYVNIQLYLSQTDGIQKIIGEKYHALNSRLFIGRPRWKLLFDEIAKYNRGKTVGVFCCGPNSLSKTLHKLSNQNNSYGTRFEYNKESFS

Regarding `COCCNC(=O)OCC1CCCC2(CC(OC(=O)NCCc3ccc(F)cc3)CC(CCC(=O)N[C@@H](C)C(=O)OC)O2)O1` (stereo not given in full), the composite z-score in [1] was 0.156; in experiment [6], 0.753; in experiment [7], -0.128; with Torsin-1A (Homo sapiens) [8], 0.267; with Torsin-1A (Homo sapiens) [9], -0.0343; in experiment [10], 1.09. Also, the composite z-score in experiment [12] amounted to 0.0547. Moreover, the z-score in experiment [2] is -0.126 (inactive); in [3], 0.252 (inactive); in experiment [4], 0.374 (inactive); in [5], -0.448 (inactive); in experiment [11], 0.622 (inactive); in experiment [13], -0.577 (inactive). For the same compound, the z-score in experiment [14] was -0.61 (inactive); in [15] it was 0.958 (inactive); in [16], 0.565 (inactive); in experiment [17] it was 0.672; in experiment [18], 0.769 (inactive); in [19], 0.948 (inactive). The z-score in [20] turned out to be 0.232.

As for `CCOC(=O)C1=CCC(c2cc3ccccc3[nH]2)NC1` (stereo not given), the composite z-score in [1] is 0.109; in experiment [6], 0.338; in experiment [7], 0.029; with Torsin-1A (Homo sapiens) [8], 0.661; in the experiment with Torsin-1A (Homo sapiens) [9], 0.449; in experiment [10], -0.402. This compound also registered a composite z-score in experiment [12] of 0.3. In addition, the z-score in experiment [2] was -2.83 (inactive); in [3], 0.756 (inactive); in experiment [4] it was 0.369 (inactive); in experiment [5], 0.464 (inactive); in [11], -0.92 (inactive); in experiment [13], 6.29 (inactive). For the same compound, the z-score in experiment [14] is 1.16 (inactive); in [15], 2.48 (inactive); in experiment [16], 0.829 (inactive); in [17], 0.0315; in experiment [18], -0.246 (inactive); in experiment [19], 0.0972 (inactive). Moreover, the z-score in [20] was determined as 0.287.

`CN(C)CCCNC(=O)[C@@H]1c2ccccc2C(=O)N(Cc2ccccc2)[C@H]1c1ccc(CO)cc1`: the composite z-score in experiment [1] was -0.142; in experiment [6], -0.844; in experiment [7] it was -0.128; with Torsin-1A (Homo sapiens) [8], -0.146; with Torsin-1A (Homo sapiens) [9], -0.725; in experiment [10], -0.336. Moreover, the composite z-score in experiment [12] is -0.163. Moreover, the z-score in experiment [2] is 0.143 (inactive); in experiment [3] it was 0.596 (inactive); in [4] it was -0.295 (inactive); in experiment [5], -0.877 (inactive); in experiment [11], 0.346 (inactive); in experiment [13], 2.98 (inactive). Also, the z-score was 0.604 (inactive) in experiment [14]; 2.64 (inactive) in experiment [15]; 0.33 (inactive) in [16]; -0.25 in experiment [17]; -1.11 (inactive) in experiment [18]; 1.02 (inactive) in experiment [19]. For the same compound, the z-score in experiment [20] was -0.911.

As to `C=CC[C@@H]1C=C[C@H](ON=Cc2ccc(C(=O)N3[C@H](c4ccc(C)cc4)[C@@H](C)CC[C@H]3C(=O)OC)cc2)[C@@H](CO)O1`, the composite z-score is 0.14 in experiment [1]; -0.161 in experiment [6]; -0.0791 in [7]; -0.0434 with Torsin-1A (Homo sapiens) [8]; 0.0034 with Torsin-1A (Homo sapiens) [9]; 0.68 in [10]. In experiment [12], the composite z-score was -0.0945. In addition, the z-score is -1.33 (inactive) in experiment [2]; 0.694 (inactive) in [3]; 3.89 (inactive) in experiment [4]; 0.062 (inactive) in [5]; 0.69 (inactive) in experiment [11]; 2.78 (inactive) in experiment [13]. For the same compound, the z-score in experiment [14] was 0.852 (inactive); in [15], -0.273 (inactive); in experiment [16], 0.637 (inactive); in [17], -1.15; in experiment [18], -0.428 (inactive); in experiment [19] it was 0.569 (inactive). The z-score in experiment [20] is -0.0942.
